The full data set covers some 8,800 targets. This sample favours those with a hit. About 0.5% of all pairs of compound and target were hits. Values without a mark were called inactive.

Chain of UniProt Q8TD55 (Q8TD55 whole entry, looked up): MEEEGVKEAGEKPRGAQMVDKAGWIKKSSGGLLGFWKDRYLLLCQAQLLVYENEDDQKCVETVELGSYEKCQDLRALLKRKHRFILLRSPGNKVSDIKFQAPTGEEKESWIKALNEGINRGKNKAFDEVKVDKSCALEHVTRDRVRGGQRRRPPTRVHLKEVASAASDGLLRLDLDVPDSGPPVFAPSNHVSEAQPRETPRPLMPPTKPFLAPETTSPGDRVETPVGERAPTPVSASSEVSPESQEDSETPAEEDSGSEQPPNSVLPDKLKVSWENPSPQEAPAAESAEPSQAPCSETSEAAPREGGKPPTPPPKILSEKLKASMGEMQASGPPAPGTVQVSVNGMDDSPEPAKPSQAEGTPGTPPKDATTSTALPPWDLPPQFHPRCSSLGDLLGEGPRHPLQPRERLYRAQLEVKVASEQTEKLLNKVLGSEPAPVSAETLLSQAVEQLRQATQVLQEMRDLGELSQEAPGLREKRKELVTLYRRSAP
Chain of UniProt Q9Y5K3 (Q9Y5K3 whole entry, looked up): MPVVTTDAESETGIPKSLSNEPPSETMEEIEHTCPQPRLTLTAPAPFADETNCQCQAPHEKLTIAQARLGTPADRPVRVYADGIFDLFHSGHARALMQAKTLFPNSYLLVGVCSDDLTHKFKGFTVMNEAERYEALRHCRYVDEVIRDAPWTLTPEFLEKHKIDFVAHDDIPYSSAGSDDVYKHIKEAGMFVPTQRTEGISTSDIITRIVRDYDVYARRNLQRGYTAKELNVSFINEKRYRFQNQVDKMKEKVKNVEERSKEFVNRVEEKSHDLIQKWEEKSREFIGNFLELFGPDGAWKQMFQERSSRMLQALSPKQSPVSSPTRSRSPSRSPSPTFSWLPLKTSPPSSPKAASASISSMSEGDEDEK
Chain of UniProt P49643 (P49643 whole entry, looked up): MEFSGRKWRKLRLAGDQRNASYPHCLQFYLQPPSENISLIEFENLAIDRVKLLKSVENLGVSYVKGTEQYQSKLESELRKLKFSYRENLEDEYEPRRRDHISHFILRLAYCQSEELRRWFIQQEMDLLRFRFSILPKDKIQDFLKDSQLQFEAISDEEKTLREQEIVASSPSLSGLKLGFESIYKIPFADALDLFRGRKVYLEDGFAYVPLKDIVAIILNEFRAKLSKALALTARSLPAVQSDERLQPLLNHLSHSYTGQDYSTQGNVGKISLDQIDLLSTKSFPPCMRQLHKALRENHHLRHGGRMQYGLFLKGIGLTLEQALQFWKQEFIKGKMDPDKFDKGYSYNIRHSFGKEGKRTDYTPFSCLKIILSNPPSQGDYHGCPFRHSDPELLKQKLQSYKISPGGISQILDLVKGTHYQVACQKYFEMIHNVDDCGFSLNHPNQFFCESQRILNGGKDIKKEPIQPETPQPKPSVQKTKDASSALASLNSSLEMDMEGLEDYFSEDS
Chain of UniProt Q15054 (Q15054 whole entry, looked up): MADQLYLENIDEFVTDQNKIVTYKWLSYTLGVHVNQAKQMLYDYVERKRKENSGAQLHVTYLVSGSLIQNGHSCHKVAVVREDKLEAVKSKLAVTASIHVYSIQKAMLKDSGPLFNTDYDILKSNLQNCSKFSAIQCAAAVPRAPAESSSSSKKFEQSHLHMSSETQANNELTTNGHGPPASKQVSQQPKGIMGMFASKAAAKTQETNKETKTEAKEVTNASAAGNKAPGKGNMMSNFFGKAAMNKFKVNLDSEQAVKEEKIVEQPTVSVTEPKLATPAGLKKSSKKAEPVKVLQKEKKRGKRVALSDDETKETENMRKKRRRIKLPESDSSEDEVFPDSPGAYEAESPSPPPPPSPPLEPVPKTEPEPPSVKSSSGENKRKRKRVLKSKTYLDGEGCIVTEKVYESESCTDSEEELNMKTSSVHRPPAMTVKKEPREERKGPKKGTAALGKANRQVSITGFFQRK
Chain of UniProt Q9BZE2 (Q9BZE2 whole entry, looked up): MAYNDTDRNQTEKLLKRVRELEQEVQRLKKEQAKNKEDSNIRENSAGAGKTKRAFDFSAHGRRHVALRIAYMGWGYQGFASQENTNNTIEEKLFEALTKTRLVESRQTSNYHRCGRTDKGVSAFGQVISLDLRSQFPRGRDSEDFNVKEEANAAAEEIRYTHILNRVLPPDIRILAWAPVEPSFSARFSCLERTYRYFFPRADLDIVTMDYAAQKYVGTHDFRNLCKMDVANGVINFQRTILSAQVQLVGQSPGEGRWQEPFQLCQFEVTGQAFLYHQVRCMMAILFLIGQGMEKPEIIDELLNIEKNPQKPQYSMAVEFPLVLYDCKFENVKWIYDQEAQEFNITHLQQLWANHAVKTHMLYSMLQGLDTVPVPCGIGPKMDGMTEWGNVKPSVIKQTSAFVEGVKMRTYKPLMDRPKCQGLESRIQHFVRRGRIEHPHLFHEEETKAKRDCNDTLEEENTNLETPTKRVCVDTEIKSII
Chain of UniProt Q8TCG2 (Q8TCG2 whole entry, looked up): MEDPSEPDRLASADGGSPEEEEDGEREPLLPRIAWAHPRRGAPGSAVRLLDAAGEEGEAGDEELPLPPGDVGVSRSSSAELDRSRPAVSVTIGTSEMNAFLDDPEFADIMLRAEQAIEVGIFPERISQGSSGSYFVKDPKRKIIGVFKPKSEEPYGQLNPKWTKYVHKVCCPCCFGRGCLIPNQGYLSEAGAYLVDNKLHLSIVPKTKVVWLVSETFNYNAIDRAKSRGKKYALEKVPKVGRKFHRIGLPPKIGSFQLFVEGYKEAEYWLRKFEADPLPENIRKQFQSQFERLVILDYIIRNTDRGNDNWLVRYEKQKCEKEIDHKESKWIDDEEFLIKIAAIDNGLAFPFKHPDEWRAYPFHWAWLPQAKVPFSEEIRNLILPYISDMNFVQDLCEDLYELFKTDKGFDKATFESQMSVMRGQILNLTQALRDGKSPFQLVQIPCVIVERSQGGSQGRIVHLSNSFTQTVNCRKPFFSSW
Chain of UniProt P07737 (P07737 whole entry, looked up): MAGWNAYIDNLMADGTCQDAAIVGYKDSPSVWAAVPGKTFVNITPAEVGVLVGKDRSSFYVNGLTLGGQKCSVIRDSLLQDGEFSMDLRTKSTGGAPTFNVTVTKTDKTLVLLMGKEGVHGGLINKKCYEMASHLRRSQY
Chain of UniProt O75334 (O75334 whole entry, looked up): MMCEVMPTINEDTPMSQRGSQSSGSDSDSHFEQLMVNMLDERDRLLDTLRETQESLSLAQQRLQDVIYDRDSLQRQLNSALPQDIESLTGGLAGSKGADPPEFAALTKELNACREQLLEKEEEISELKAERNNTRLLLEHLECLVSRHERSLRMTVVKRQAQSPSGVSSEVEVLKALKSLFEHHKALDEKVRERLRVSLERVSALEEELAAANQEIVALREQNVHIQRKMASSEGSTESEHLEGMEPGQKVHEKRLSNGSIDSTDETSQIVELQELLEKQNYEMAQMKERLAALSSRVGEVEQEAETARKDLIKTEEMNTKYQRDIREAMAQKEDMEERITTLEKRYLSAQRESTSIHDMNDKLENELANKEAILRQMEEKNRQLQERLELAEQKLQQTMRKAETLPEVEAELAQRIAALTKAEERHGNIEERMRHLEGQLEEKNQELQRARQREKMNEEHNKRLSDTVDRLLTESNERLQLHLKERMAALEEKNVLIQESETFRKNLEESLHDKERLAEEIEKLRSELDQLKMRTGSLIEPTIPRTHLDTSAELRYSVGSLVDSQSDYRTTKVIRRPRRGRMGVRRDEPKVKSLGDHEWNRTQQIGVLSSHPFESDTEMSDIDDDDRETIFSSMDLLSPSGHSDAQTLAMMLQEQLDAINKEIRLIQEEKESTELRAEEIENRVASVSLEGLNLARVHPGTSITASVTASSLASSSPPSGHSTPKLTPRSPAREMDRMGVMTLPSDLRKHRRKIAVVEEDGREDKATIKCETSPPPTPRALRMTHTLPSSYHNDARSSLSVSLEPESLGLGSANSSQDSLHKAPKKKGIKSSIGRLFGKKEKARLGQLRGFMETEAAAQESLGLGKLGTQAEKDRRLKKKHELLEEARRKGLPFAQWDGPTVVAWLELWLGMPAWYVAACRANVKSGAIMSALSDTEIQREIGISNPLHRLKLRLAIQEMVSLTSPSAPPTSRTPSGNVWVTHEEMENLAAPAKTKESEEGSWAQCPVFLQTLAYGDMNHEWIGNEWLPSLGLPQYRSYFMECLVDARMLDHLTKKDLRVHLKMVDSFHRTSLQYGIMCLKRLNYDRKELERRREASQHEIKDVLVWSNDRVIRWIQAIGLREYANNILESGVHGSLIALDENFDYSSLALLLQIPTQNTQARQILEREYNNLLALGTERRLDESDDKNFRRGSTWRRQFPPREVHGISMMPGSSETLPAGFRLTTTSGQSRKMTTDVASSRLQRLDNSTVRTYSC
Chain of UniProt Q8N4L2 (Q8N4L2 whole entry, looked up): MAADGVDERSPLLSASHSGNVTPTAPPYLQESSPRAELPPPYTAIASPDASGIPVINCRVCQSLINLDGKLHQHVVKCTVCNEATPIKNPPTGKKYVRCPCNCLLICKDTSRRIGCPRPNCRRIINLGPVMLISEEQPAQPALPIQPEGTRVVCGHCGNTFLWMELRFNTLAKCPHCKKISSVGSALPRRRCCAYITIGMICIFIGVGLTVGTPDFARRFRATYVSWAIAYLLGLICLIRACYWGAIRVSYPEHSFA
Chain of UniProt Q9H2H8 (Q9H2H8 whole entry, looked up): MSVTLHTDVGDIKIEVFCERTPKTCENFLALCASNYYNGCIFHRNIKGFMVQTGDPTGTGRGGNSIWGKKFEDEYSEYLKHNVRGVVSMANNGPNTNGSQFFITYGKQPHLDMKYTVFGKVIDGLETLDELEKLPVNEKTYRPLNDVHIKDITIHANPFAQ
Chain of UniProt Q9NXJ5 (Q9NXJ5 whole entry, looked up): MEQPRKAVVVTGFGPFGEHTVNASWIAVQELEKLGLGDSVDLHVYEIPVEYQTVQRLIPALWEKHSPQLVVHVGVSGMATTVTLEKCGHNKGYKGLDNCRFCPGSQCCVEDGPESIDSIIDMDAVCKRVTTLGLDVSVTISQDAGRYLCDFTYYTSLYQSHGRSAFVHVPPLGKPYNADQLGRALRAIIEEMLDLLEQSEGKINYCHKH
Chain of UniProt O60927 (O60927 whole entry, looked up): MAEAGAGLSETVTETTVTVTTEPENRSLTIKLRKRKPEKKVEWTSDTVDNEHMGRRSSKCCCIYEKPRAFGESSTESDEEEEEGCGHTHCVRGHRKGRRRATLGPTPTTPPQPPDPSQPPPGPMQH

Compound in the first test: NC(=O)Nc1cc(-c2cccc(F)c2)sc1C(=O)N[C@H]1CCCNC1
Description: log2 fold change, soluble protein after heating vs DMSO (PISA); higher = thermal stabilisation; K562 lysate, 10 uM; active = over 0.2 and 3.5 SD of the protein, either way, in both replicates (recomputed). Summed up: (§1)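 Following dounce homogenisation of K562 pellets in PBS pH 7.4 with 1 mM MgCl2, crude extract at 1 mg/mL protein was incubated for 30 min with 10 μM compound. Aliquots were then heated for 3 min over 48°C-58°C and pooled, NP-40 was added to 0.5% at 4°C, and soluble protein was recovered as the supernatant at 21,000xg for 90 min. Channel-sum-equalised TMTpro 16plex LC-MS/MS quantified this protein. Each value, from duplicates, is a log-two fold change in thermal stability relative to solvent controls.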
Regarding PPFIA2 (UniProt O75334), the log2 fold change was 0.017.

On to PCYT1B (UniProt Q9Y5K3), for which the log2 fold change was -0.023.

PPP1R11 (UniProt O60927): the log2 fold change was 0.01.

Turning to PMS2 (UniProt P54278), the log2 fold change was 0.043.

Regarding PLXNB2 (UniProt O15031), the log2 fold change is 0.042.

PUS3 (UniProt Q9BZE2): the log2 fold change is -0.003.

Turning to PSTPIP2 (UniProt Q9H939), the log2 fold change was 0.008.

Turning to PGPEP1 (UniProt Q9NXJ5), the log2 fold change is -0.033.

Turning to PTPN6 isoform 4 (UniProt P29350), the log2 fold change is -0.03.

Turning to PDE2A (UniProt O00408), the log2 fold change is 0.006.

PPIL3 (UniProt Q9H2H8): the log2 fold change was -0.025.

Consider PI4K2B (UniProt Q8TCG2), for which the log2 fold change was 0.076.

As for PRIM2 (UniProt P49643), the log2 fold change is 0.018.

Regarding PFN1 (UniProt P07737), the log2 fold change was -0.018.

For PIP4P2 (UniProt Q8N4L2), the log2 fold change is -0.016.

Turning to PLEKHO2 (UniProt Q8TD55), the log2 fold change is 0.068.

With POLD3 (UniProt Q15054), the log2 fold change is 0.013.

Compound in a further test: NC(=O)c1cnc(N[C@@H]2CCCC[C@@H]2N)nc1Nc1cccc(-n2nccn2)c1
The test is described as above. Summed up: as §1
As for PRRC2A (UniProt P48634), the log2 fold change was -0.011.

For PSMB9 (UniProt P28065), the log2 fold change is 0.034.

On to PRKAR2A (UniProt P13861), for which the log2 fold change was -0.037.

As for PLEKHF1 (UniProt Q96S99), the log2 fold change is -0.002.

In the case of QKI (UniProt Q96PU8), the log2 fold change is -0.005.

For PGRMC1 (UniProt O00264), the log2 fold change is 0.017.

As to PYURF (UniProt Q96I23), the log2 fold change was -0.064.

Take PRKAB2 (UniProt O43741): the log2 fold change was 0.036.

As for PHKA1 (UniProt P46020), the log2 fold change is 0.091.

For PUS1 (UniProt Q9Y606), the log2 fold change is 0.036.

As to POC5 (UniProt Q8NA72), the log2 fold change is -0.128.

Regarding PELO (UniProt Q9BRX2), the log2 fold change is 0.018.

For the target PPIL2 (UniProt Q13356), the log2 fold change is -0.063.

Turning to PUM1 isoform 3 (UniProt Q14671), the log2 fold change is -0.021.

Regarding PTPN7 isoform 3 (UniProt P35236), the log2 fold change was -0.015.

Consider PDCD6IP isoform 2 (UniProt Q8WUM4), for which the log2 fold change was 0.018.

Turning to PRPH isoform 2 (UniProt P41219), the log2 fold change is 0.028.

With PIR (UniProt O00625), the log2 fold change is -0.009.

Turning to PTGR2 (UniProt Q8N8N7), the log2 fold change was -0.002.

Take PPP2R5C isoform 5 (UniProt Q13362): the log2 fold change was 0.059.

For the target PFKFB3 isoform 4 (UniProt Q16875), the log2 fold change is -0.192.

In the case of PFDN2 (UniProt Q9UHV9), the log2 fold change was -0.028.

As to PPFIA2 (UniProt O75334), the log2 fold change was 0.024.

For the target PCYT1B (UniProt Q9Y5K3), the log2 fold change was -0.008.

For PPP1R11 (UniProt O60927), the log2 fold change was -0.067.

With PMS2 (UniProt P54278), the log2 fold change was 0.

Turning to PLXNB2 (UniProt O15031), the log2 fold change was -0.024.

Regarding PUS3 (UniProt Q9BZE2), the log2 fold change was 0.023.

In the case of PSTPIP2 (UniProt Q9H939), the log2 fold change was -0.007.

On to PGPEP1 (UniProt Q9NXJ5), for which the log2 fold change is -0.03.

As for PTPN6 isoform 4 (UniProt P29350), the log2 fold change is -0.128.

For the target PDE2A (UniProt O00408), the log2 fold change is 0.08.

Take PPIL3 (UniProt Q9H2H8): the log2 fold change is -0.054.

With PI4K2B (UniProt Q8TCG2), the log2 fold change was 0.689 (active).

On to PRIM2 (UniProt P49643), for which the log2 fold change was -0.001.

PFN1 (UniProt P07737): the log2 fold change was -0.018.

Take PIP4P2 (UniProt Q8N4L2): the log2 fold change was 0.121.

With PLEKHO2 (UniProt Q8TD55), the log2 fold change is -0.071.

For the target POLD3 (UniProt Q15054), the log2 fold change is 0.018.

Compound in the next test: NC1(c2ccc(-c3nc4ccn5c(=O)[nH]nc5c4cc3-c3ccccc3)cc2)CCC1
The description is as above. In a few lines: as §1
On to PRRC2A (UniProt P48634), for which the log2 fold change was 0.02.

As to PSMB9 (UniProt P28065), the log2 fold change was -0.076.

Regarding PRKAR2A (UniProt P13861), the log2 fold change was -0.011.

On to PLEKHF1 (UniProt Q96S99), for which the log2 fold change was -0.023.

With QKI (UniProt Q96PU8), the log2 fold change was -0.008.

Consider PGRMC1 (UniProt O00264), for which the log2 fold change is 0.056.

In the case of PYURF (UniProt Q96I23), the log2 fold change was -0.006.

Take PRKAB2 (UniProt O43741): the log2 fold change is 0.023.

For PHKA1 (UniProt P46020), the log2 fold change was -0.053.

Turning to PUS1 (UniProt Q9Y606), the log2 fold change was -0.023.

As for POC5 (UniProt Q8NA72), the log2 fold change was 0.034.

On to PELO (UniProt Q9BRX2), for which the log2 fold change is -0.029.

For PPIL2 (UniProt Q13356), the log2 fold change was 0.011.

Take PUM1 isoform 3 (UniProt Q14671): the log2 fold change is 0.028.

Regarding PTPN7 isoform 3 (UniProt P35236), the log2 fold change was -0.043.

As to PDCD6IP isoform 2 (UniProt Q8WUM4), the log2 fold change was 0.002.

Take PRPH isoform 2 (UniProt P41219): the log2 fold change is 0.094.

With PIR (UniProt O00625), the log2 fold change was -0.046.

In the case of PTGR2 (UniProt Q8N8N7), the log2 fold change is 0.011.

In the case of PPP2R5C isoform 5 (UniProt Q13362), the log2 fold change was -0.019.

Consider PFKFB3 isoform 4 (UniProt Q16875), for which the log2 fold change is -0.001.

On to PFDN2 (UniProt Q9UHV9), for which the log2 fold change was 0.053.

On to PPFIA2 (UniProt O75334), for which the log2 fold change is -0.089.

As for PCYT1B (UniProt Q9Y5K3), the log2 fold change was 0.054.

In the case of PPP1R11 (UniProt O60927), the log2 fold change was 0.078.

Consider PMS2 (UniProt P54278), for which the log2 fold change was -0.006.

Turning to PLXNB2 (UniProt O15031), the log2 fold change is -0.006.

Take PUS3 (UniProt Q9BZE2): the log2 fold change is 0.075.

Turning to PSTPIP2 (UniProt Q9H939), the log2 fold change was 0.007.

Take PGPEP1 (UniProt Q9NXJ5): the log2 fold change is 0.033.

As for PTPN6 isoform 4 (UniProt P29350), the log2 fold change is 0.062.

With PDE2A (UniProt O00408), the log2 fold change is -0.184.

In the case of PPIL3 (UniProt Q9H2H8), the log2 fold change was -0.051.

Take PI4K2B (UniProt Q8TCG2): the log2 fold change was 0.009.

Take PRIM2 (UniProt P49643): the log2 fold change was -0.021.

For PFN1 (UniProt P07737), the log2 fold change is 0.014.

With PIP4P2 (UniProt Q8N4L2), the log2 fold change was -0.007.

On to PLEKHO2 (UniProt Q8TD55), for which the log2 fold change was 0.873 (active).

In the case of POLD3 (UniProt Q15054), the log2 fold change is -0.027.

(Values after the supplement of paper PMC10849652.)
